Test results published in PubChem BioAssay (NCATS).
Records with an inconclusive call do not appear. Active and inactive are the calls of the source. Unless noted, the rule behind the calls is not given here.

Test: qHTS Assay for Identifying Gametocytocidal Compounds (AID 743244; active = well fitted curve in the direction sought with a large enough effect; an effect the other way counts as inactive or inconclusive; note: potency is the fitted concentration of half-maximal effect;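 for max response: % is set by controls: 0 for no effect and ±100 for the full control effect; actives lower the fluorescent signal which means gametocytes are killed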)
Details: P. falciparum 3D7 stage III-V gametocytes, alamarBlue, 72 h; max response: stronger effect = lower value
How it was run: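 Fluorescence at Ex 525/Em 598 nm, recorded 24 h after alamarBlue addition, reports residual metabolic activity of 3D7 gametocytes (stages III–V) following 72 h compound exposure at 37 °C, 5% CO2.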

| Compound | max response | Potency |
| --- | --- | --- |
| Nc1ccc(S(=O)(=O)Nc2cnc3ccccc3n2)cc1 | -6.45% (inactive) | – |
| N[C@H](C(=O)O)[C@@H](O)c1ccc(O)c(O)c1 | 1.39% (inactive) | – |
| COc1cc(C(=S)N2CCOCC2)ccc1O | 19.6% (inactive) | – |
| C#C[C@]1(O)CC[C@H]2[C@@H]3[C@H](C)CC4=C(CCC(=O)C4)[C@H]3CC[C@@]21C | -5.37% (inactive) | – |
| CCN(CC)CCOC(=O)C(Cc1cccc2ccccc12)CC1CCCO1 (stereo unspecified) | 7.43% (inactive) | – |
| CNCCCCOc1ccccc1Cc1ccccc1 | – | 18.7 µM (active) |

Test: qHTS profiling for inhibitors of Plasmodium falciparum (3D7) proliferation (AID 743322);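 note: infected erythrocytes exposed to compound for 72 h before lysis; 100% = DMSO vehicle wells and 0% = 0.29 µM artemisinin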
Details: P. falciparum 3D7 proliferation; at 28.7 µM (top of the series) unless noted
How it was run: (§1)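 Parasite DNA was quantified by SYBR Green I fluorescence (ex 485, em 535 nm) after overnight lysis in saponin/Triton buffer at room temperature. Cultures at 0.3% parasitemia and 2.5% hematocrit were first exposed to compound for 72 h at 37 C; signals were normalised to artemisinin (0.29 uM) and vehicle wells.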

| Compound | remaining parasite growth % (stronger effect = lower value) |
| --- | --- |
| O=C1C(=O)c2ccccc2C(O)=C1C1CCC(c2ccc(Cl)cc2)CC1 (stereo unspecified) | 9.76e-05% |
| CC(CNC1CCCCC1)OC(=O)c1ccccc1 (stereo unspecified) | 106% [at 9.63 µM] |
| C[N+]1(C)CCC(=C(c2ccccc2)c2ccccc2)CC1 | 4.05% [at 18.4 µM] |
| CNCCCCOc1ccccc1Cc1ccccc1 | 65.9% |

Test: qHTS profiling for inhibitors of Plasmodium falciparum (DD2) proliferation (AID 743323)
Details: lower = more inhibition; at 28.7 µM (top of the series) unless noted
How it was run: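 P. falciparum Dd2-infected erythrocytes (0.3% parasitemia, 2.5% hematocrit) exposed 72 h at 37 C, 5% CO2. Lysis with SYBR Green, overnight at room temperature, fluorescence 485/535 nm; normalized to 0.29 uM artemisinin and DMSO.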

| Compound | activity, percent of control |
| --- | --- |
| O=C1C(=O)c2ccccc2C(O)=C1C1CCC(c2ccc(Cl)cc2)CC1 (stereo unspecified) | 3.7% |
| CC(CNC1CCCCC1)OC(=O)c1ccccc1 (stereo unspecified) | 61.4% [at 9.63 µM] |
| C[N+]1(C)CCC(=C(c2ccccc2)c2ccccc2)CC1 | 22.2% [at 18.4 µM] |
| CNCCCCOc1ccccc1Cc1ccccc1 | 31.1% |

Test: qHTS profiling for inhibitors of Plasmodium falciparum (HB3) proliferation (AID 743324; active = well fitted curve in the direction sought with a large enough effect; an effect the other way counts as inactive or inconclusive;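 note: 100% = DMSO vehicle wells and 0% = artemisinin-treated control wells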)
Details: Plasmodium falciparum HB3 blood-stage proliferation; at 28.7 µM (top of the series) unless noted
How it was run: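 SYBR Green fluorescence (485 ex/535 em) of lysed cultures, incubated overnight at room temperature in the dark, quantifies parasite DNA. Infected erythrocytes at 0.3% parasitemia and 2.5% hematocrit were exposed 72 h; values normalized to DMSO and 0.29 uM artemisinin controls.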

| Compound | remaining proliferation (% of control), lower = more inhibition |
| --- | --- |
| O=C1C(=O)c2ccccc2C(O)=C1C1CCC(c2ccc(Cl)cc2)CC1 (stereo unspecified) | 1.19% |
| CC(CNC1CCCCC1)OC(=O)c1ccccc1 (stereo unspecified) | 111% [at 9.63 µM] |
| CNCCCCOc1ccccc1Cc1ccccc1 | 42.9% |

Test: qHTS profiling of the MIPE4 collection as inhibitors of Plasmodium falciparum (3D7) proliferation (AID 743344);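 note: scaled between DMSO vehicle wells and 0.29 µM artemisinin as full inhibition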
Details: P. falciparum 3D7 in erythrocytes, SYBR Green DNA fluorescence, 72 h; at 28.5 µM (top of the series)
How it was run: as §1

| Compound | parasite growth, % of DMSO control [%] |
| --- | --- |
| O=C1C(=O)c2ccccc2C(O)=C1C1CCC(c2ccc(Cl)cc2)CC1 (stereo unspecified) | 9.11 |
| NS(=O)(=O)Cc1noc2ccccc12 | 102 |
| CCOC(=O)Nc1ccc2c(c1)N(C(=O)CCN1CCOCC1)c1ccccc1S2 | 47.5 |

Test: qHTS profiling of the MIPE4 collection as inhibitors of Plasmodium falciparum (DD2) proliferation (AID 743345)
Details: P. falciparum Dd2 in erythrocytes, SYBR Green DNA, 72 h; at 28.5 µM (top of the series)
How it was run: as §1

| Compound | parasite growth remaining, % of DMSO control (lower = more inhibition) [%] |
| --- | --- |
| O=C1C(=O)c2ccccc2C(O)=C1C1CCC(c2ccc(Cl)cc2)CC1 (stereo unspecified) | 9.71 |
| NS(=O)(=O)Cc1noc2ccccc12 | 99.5 |
| CCOC(=O)Nc1ccc2c(c1)N(C(=O)CCN1CCOCC1)c1ccccc1S2 | 85.2 |

Test: qHTS profiling of the MIPE4 collection as inhibitors of Plasmodium falciparum (DD2) proliferation (Rep 2) (AID 743346)
Details: P. falciparum Dd2 in erythrocytes, SYBR Green DNA, 72 h; at 28.5 µM (top of the series)
How it was run: as §1

| Compound | parasite growth, % of control (lower = inhibition) [%] |
| --- | --- |
| O=C1C(=O)c2ccccc2C(O)=C1C1CCC(c2ccc(Cl)cc2)CC1 (stereo unspecified) | 18.4 |
| NS(=O)(=O)Cc1noc2ccccc12 | 74.3 |
| CCOC(=O)Nc1ccc2c(c1)N(C(=O)CCN1CCOCC1)c1ccccc1S2 | 68.2 |
